# PubChem BioAssay (NCATS)
# “And” between values parts separate entries of the source, which are not always exact repeats. Equal values may be shown once. Results filed as inconclusive are left out. Where a call stands in place of a potency, no number is given. The source made the active and inactive calls. Unless noted, calls come from the whole dose curve; as a rule, active = well fitted curve in the direction sought with a large enough effect; inconclusive = small, poorly fitted or top-dose-only effect, or another doubt; inactive = no such curve, though single readings can be large; an effect the other way counts as inactive or inconclusive.
# Experiments:
# [1] = molecular target: Retinoic acid receptor RXR-alpha (Homo sapiens) (UniProt P19793); experiment: qHTS assay for small molecule agonists of retinoid X receptor alpha signaling (AID 588544; calls by dose curve)
# [2] = qHTS assay for small molecule antagonists of retinoid X receptor alpha signaling (AID 588546; active = well fitted inhibition curve with a large enough effect in the signal ratio, with a control signal flat, not every such curve was filed as active; the % refers to the signal ratio;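 note: cells stimulated with 9-cis-retinoic acid as agonist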); details: HEK293T RXRa-UAS-bla, beta-lactamase ratio, antagonist mode; measured here: W530 green channel, cytotoxicity proxy
# Procedure, shortened: (§1)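 Beta-lactamase reporter inhibition, read as CCF4 fluorescence ratio (ex 405, em 460/530 nm) after 2 h at RT. HEK293T UAS-bla cells, 2500/well, were stimulated with 9-cis-RA at 500 or 100 nM final alongside test compound for 18 h at 37 C.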
# [3] = molecular target: Retinoic acid receptor RXR-alpha (Homo sapiens) (UniProt P19793); experiment: as above; details: HEK293T RXRa-UAS-bla, beta-lactamase ratio, antagonist mode
# Procedure, shortened: as §1
# [4] = molecular target: Voltage-gated inwardly rectifying potassium channel KCNH2 (Homo sapiens) (UniProt Q12809); experiment: qHTS Assay for Small Molecule Inhibitors of the Human hERG Channel Activity (AID 588834);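 note: lower thallium flux fluorescence means stronger hERG block; nearly all actives have a fitted effect of over 50% in size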; note: potency is the fitted concentration of half-maximal effect
# Procedure, shortened: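 Thallium-flux (FluxOR) read-out on FDSS: fluorescence read 10 s before and 2 min after stimulation buffer. hERG-BacMam-transduced U2OS cells, compound exposure about 10 min. AC50 by standard Hill equation.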
# [5] = molecular target: Luciferin 4-monooxygenase (Photinus pyralis) (UniProt P08659); experiment: Biochemical firefly luciferase enzyme assay for NPC (AID 624030); note: nearly all actives have a fitted effect of over 70% in size; note: potency is the fitted concentration of half-maximal effect
# Procedure, shortened: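 Purified P. pyralis luciferase at 10 nM in 50 mM Tris Acetate (final), luminescence read within 5 minutes of enzyme addition to compounds. Activity normalised to PTC124 versus DMSO; concentration-response curves classed by r2, magnitude and activity.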
# [6] = S16 Schwann cell viability assay (CellTiter-Glo assay) (AID 624031);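 note: native untransfected S16 rat Schwann cells; cellular ATP luminescence as a viability measure; series mostly up to about 58 µM; nearly all actives have a fitted effect of over 70% in size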
# Procedure, shortened: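 Parental S16 cells, 24 h compound, 37 °C. ATP-luminescence viability; DMSO = 0% activity, empty wells as reference; curves classified by fit quality and efficacy.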
# [7] = S16 Schwann cell PMP22 intronic element firefly luciferase assay (AID 624032); note: nearly all actives have a fitted effect of over 30% in size; note: potency is the fitted concentration of half-maximal effect
# Procedure, shortened: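 Rat S16 Schwann cells stably carrying firefly luciferase driven by a PMP22 intronic element, in 10% FBS, treated 24 h at 37 C. ONE-Glo luminescence normalized to PTC124 control and DMSO (0%); curves classed by r2, magnitude and activity.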
# [8] = S16 Schwann cell PMP22 intronic element beta-lactamase assay (AID 624044; calls by dose curve; note: nearly all actives have a fitted effect of over 15% in size; note: potency is the fitted concentration of half-maximal effect)
# Procedure, shortened: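 Beta-lactamase reporter under a PMP22 intronic regulatory element in stable S16 rat Schwann cells; 24 h compound exposure. 460 nm blue signal normalized between DMSO (0%) and potassium clavulanate, with 535 nm FRET tracking viability; curves classed by r2 and response.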
# [9] = qHTS of Trypanosoma Brucei Inhibitors: LOPAC Validation (AID 624147)
# Procedure, shortened: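 Readout: single end-point luminescence (Kinase-Glo Plus, 10 min). Reaction conditions were TbPYK/substrate plus 130 uM ADP, 45 min at RT, pH 7.2 TEA buffer. No-enzyme wells served as controls, and data were normalized before concentration-response fitting.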
# [10] = molecular target: Glucagon-like peptide 1 receptor (Homo sapiens) (UniProt P43220); experiment: qHTS of GLP-1 Receptor Agonists: LOPAC Validation (AID 624148);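 note: higher luminescence signal means agonism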
# Procedure, shortened: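 HEK293 cells stably co-expressing GLP-1R and a cAMP-responsive luciferase reporter, plated 12 hours before compound, then incubated 4-6 hr at 37 deg C. Luminescence read 12 min after detection reagent.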
# [11] = qHTS of Nrf2 Activators: LOPAC Validation (AID 624149)
# Procedure, shortened: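 Cells (AREc32_Fluc) are plated at 1000 per well in OPTI-MEM containing 5% FBS and left overnight. Compounds are pinned in and incubated 24 hr at 37 deg C, and firefly luciferase is detected with Steady-Glo.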
# [12] = HTS Assay for Allosteric Antagonists of the Human D2 Dopamine Receptor: Hit Validation in HTRF (AID 624455);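 note: stable D1 dopamine receptor cell line scored for blocking the D1 response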
# Procedure, shortened: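 Inhibition of the D1-mediated response is measured by HTRF in cells that stably express the D1 dopamine receptor. Compounds reaching this step are hits from calcium-flux antagonism testing at EC80 dopamine in inducible Hek293 Trex D2 cells.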
# [13] = molecular target: Thyroid hormone receptor beta (Homo sapiens) (UniProt P10828); experiment: qHTS assay for small molecule antagonists of thyroid hormone receptor beta signaling (AID 588547; active = well fitted inhibition curve with a large enough effect in the signal ratio, with a control signal flat, not every such curve was filed as active; the % refers to the signal ratio;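 note: cells stimulated with 0.4 nM T3 agonist during compound exposure; series mostly up to about 77 µM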); details: TR-UAS-bla HEK293, beta-lactamase ratio, antagonist mode, 18 h
# Procedure, shortened: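 TR-UAS-bla GripTite HEK293 cells in 2% charcoal/dextran FBS medium; compounds 0.59 nM to 92 uM with T3 at 0.4nM final, 18 h at 37 C. Beta-lactamase read by CCF4 fluorescence (460/530 nm); Hill fits gave IC50 and efficacy.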
# [14] = molecular target: Glutaminase kidney isoform, mitochondrial (Homo sapiens) (UniProt O94925); experiment: qHTS for Inhibitors of Glutaminase (GLS): LOPAC Validation (AID 624146);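 note: glutamate product detected by oxidase and peroxidase coupled Amplex red fluorescence gain; series mostly up to about 46 µM; nearly all actives have a fitted effect of over 60% in size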
# Procedure, shortened: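 Read-out is an Amplex red fluorescence increase coupled through glutamate oxidase and HRP, measured before and after 30 min room-temperature incubation. hKGA is in 45 mM KH2PO4 (pH 8.2) with 0.02% Tween-20; glutamine added as 1mM solution.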
# Glucagon-like peptide 1 receptor (Homo sapiens), sequence (P43220 whole entry, looked up): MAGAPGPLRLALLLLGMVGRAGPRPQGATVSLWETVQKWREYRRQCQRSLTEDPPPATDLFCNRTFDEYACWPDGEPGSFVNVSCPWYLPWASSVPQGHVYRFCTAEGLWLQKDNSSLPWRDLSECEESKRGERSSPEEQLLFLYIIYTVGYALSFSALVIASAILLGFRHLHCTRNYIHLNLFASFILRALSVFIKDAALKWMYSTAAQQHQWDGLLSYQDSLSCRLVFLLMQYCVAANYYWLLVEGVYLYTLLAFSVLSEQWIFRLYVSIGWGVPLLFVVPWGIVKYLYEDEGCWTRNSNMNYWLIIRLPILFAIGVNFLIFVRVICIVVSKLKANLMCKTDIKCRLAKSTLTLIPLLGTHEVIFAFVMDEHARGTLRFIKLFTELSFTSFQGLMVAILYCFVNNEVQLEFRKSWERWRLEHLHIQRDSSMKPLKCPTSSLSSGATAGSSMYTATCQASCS
# Voltage-gated inwardly rectifying potassium channel KCNH2 (Homo sapiens), sequence (Q12809 whole entry, looked up): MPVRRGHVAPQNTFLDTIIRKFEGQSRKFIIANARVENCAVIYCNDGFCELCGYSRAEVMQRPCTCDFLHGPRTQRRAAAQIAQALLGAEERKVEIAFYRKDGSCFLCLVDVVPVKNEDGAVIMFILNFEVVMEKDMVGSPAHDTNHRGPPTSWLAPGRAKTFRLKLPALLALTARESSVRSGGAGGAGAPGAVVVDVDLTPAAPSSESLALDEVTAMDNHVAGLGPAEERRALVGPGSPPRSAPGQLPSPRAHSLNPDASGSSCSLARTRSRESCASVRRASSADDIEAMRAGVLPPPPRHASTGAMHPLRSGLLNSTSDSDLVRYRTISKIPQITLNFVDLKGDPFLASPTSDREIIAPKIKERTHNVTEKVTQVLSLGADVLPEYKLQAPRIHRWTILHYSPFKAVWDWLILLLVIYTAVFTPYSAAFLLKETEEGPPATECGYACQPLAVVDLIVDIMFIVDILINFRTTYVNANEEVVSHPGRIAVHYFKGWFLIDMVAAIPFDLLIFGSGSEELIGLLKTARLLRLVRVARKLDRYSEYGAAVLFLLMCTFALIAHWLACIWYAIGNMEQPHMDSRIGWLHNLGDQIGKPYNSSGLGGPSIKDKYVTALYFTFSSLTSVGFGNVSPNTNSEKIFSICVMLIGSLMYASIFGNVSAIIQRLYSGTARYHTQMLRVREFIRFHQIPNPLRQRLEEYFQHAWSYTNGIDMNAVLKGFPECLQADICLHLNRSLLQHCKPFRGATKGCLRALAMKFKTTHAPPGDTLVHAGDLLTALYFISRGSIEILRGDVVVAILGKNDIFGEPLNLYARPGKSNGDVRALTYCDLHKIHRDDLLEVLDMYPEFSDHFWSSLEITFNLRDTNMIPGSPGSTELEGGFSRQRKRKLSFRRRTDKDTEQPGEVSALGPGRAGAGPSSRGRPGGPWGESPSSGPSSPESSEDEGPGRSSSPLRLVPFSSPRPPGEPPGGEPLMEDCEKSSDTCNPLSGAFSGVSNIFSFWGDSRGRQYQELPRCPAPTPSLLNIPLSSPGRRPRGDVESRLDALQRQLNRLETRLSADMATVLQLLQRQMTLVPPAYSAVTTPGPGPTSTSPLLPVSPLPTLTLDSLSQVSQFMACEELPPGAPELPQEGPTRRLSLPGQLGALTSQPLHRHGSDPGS
# Thyroid hormone receptor beta (Homo sapiens), sequence (P10828 whole entry, looked up): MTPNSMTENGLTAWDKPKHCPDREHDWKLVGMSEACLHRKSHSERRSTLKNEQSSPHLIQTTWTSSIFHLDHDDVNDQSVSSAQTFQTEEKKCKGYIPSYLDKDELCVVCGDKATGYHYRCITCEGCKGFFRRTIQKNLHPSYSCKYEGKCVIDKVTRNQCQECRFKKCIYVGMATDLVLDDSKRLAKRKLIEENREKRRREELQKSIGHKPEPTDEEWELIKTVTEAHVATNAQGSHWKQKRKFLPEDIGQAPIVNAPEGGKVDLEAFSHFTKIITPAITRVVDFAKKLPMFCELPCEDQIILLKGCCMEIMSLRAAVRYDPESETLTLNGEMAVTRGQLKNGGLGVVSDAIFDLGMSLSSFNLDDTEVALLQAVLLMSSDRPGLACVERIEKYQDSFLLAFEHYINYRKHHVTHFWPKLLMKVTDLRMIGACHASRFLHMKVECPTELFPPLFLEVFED
# Luciferin 4-monooxygenase (Photinus pyralis), sequence (P08659 whole entry, looked up): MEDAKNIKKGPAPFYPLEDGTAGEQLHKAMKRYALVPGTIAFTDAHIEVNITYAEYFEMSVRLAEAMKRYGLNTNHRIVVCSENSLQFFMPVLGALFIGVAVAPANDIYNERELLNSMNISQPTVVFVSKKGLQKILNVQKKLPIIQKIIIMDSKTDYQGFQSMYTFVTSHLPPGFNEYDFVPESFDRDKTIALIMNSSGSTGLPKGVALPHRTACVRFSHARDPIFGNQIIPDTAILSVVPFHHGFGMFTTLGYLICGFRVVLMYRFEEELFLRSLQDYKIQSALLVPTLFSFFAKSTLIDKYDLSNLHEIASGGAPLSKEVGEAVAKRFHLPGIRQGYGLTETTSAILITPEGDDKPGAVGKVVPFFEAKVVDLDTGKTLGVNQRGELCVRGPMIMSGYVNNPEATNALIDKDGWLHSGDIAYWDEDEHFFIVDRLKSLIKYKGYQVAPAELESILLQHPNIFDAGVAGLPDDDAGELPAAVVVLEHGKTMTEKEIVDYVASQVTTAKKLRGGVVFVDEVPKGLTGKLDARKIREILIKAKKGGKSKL
# Glutaminase kidney isoform, mitochondrial (Homo sapiens), sequence (O94925 whole entry, looked up, canonical isoform): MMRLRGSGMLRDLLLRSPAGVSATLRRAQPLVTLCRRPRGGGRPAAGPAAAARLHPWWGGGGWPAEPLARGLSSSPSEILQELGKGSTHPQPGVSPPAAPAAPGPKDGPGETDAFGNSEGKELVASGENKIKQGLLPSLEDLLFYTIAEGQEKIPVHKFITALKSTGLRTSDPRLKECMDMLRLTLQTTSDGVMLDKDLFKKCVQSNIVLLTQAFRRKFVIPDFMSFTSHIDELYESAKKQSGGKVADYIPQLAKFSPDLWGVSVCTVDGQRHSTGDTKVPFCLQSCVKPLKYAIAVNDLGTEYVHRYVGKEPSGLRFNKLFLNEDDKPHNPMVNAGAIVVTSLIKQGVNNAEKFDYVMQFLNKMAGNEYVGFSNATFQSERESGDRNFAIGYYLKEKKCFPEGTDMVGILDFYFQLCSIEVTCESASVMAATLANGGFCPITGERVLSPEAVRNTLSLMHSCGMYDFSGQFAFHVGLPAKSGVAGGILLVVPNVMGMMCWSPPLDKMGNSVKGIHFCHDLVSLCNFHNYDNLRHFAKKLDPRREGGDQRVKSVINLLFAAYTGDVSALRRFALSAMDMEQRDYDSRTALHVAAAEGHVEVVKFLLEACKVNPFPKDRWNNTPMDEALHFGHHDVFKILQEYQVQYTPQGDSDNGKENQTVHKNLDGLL
# Retinoic acid receptor RXR-alpha (Homo sapiens), sequence (P19793 whole entry, looked up): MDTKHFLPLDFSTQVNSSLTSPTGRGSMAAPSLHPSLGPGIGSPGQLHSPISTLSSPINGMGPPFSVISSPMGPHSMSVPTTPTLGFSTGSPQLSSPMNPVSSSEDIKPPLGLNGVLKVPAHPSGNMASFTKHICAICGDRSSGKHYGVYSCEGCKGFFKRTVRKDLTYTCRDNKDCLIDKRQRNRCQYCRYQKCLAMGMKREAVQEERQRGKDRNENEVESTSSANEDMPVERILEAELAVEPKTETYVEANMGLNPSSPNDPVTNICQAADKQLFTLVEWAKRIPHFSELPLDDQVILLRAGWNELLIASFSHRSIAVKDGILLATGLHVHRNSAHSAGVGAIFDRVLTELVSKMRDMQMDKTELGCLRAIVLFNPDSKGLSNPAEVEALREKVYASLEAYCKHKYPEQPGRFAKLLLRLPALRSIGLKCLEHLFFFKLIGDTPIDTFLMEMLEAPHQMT
structure (smiles),measurement,setting,value
Oc1cccc(O)c1,outcome,[1],inactive
same,max response,[2],-5.21%
same,max response,[3],1.73% (inactive)
same,Potency,[4],inactive
same,Potency,[5],inactive
same,Potency,[6],inactive
same,Potency,[7],inactive
same,Potency,[8],inactive
CN(C)CCC=C1c2ccccc2CCc2ccccc21,outcome,[1],inactive
same,Potency,[5],inactive
same,outcome,[9],inactive
same,outcome,[10],inactive
same,outcome,[11],inactive
same,outcome,[12],inactive
CC1(C)[C@@H]2CC[C@@]1(C)C(=O)C2,outcome,[1],inactive
same,max response,[2],1.15%
same,max response,[3],2.47% (inactive)
same,activity change % (negative = inhibition),[13],-4.32% (inactive)
same,Potency,[4],inactive
same,Potency,[5],inactive
same,Potency,[6],inactive
same,Potency,[7],2.56 µM (active)
same,Potency,[8],9.99 µM (active)
CN1CCOC(c2ccccc2)c2ccccc2C1 (configuration not stated),Potency,[4],inactive
CC12CCC(CC1)C(C)(C)O2,outcome,[1],inactive
same,max response,[2],-6.73%
same,max response,[3],10.3% (inactive)
same,activity change % (negative = inhibition),[13],18.1% (inactive)
same,Potency,[4],inactive
same,Potency,[5],inactive
same,Potency,[6],inactive
same,Potency,[7],inactive
CCCc1c(OCCCCc2nn[nH]n2)ccc(C(C)=O)c1O,max response,[2],22.4%
same,max response,[3],3.05% (inactive)
same,Potency,[4],inactive
same,Potency,[8],inactive
C[C@]12C[C@H](O)[C@H]3[C@@H](CCC4=CC(=O)CC[C@@]43C)[C@@H]1CC[C@@H]2C(=O)CO,outcome,[1],inactive
same,max response,[2],12.2%
same,max response,[3],9.95% (inactive)
same,activity change % (negative = inhibition),[13],-13.1% (inactive)
same,Potency,[4],inactive
same,Potency,[5],inactive
same,Potency,[6],inactive
same,Potency,[7],inactive
same,Potency,[14],inactive
same,outcome,[9],inactive
same,outcome,[10],inactive
same,outcome,[11],inactive
same,outcome,[12],inactive
Nc1ccc(S(=O)(=O)Nc2nccs2)cc1,outcome,[1],inactive
same,max response,[2],-9.52%
same,max response,[3],19.3% (inactive)
same,Potency,[4],inactive
same,Potency,[5],inactive
same,Potency,[7],inactive
O=C1c2c(O)cccc2Cc2cccc(O)c21,outcome,[1],inactive
same,max response,[2],-14.8%
same,max response,[3],9.5% (inactive)
same,activity change % (negative = inhibition),[13],3.09% (inactive)
same,Potency,[4],inactive
same,Potency,[5],inactive
same,Potency,[6],inactive
same,Potency,[7],inactive
COc1ccc(Cl)cc1C(=O)NCCc1ccc(S(=O)(=O)NC(=O)NC2CCCCC2)cc1,max response,[2],15.3%
same,max response,[3],-9.84% (inactive)
same,activity change % (negative = inhibition),[13],12.2% (inactive)
same,Potency,[5],inactive
same,Potency,[8],inactive
same,Potency,[14],inactive
same,outcome,[9],inactive
same,outcome,[10],inactive
same,outcome,[11],inactive
same,outcome,[12],inactive
NC(=O)N/N=C/c1ccc([N+](=O)[O-])o1,max response,[2],1.55% and -8.19%
same,max response,[3],5.86% (inactive) and 14.5% (inactive)
same,activity change % (negative = inhibition),[13],0.5% (inactive)
same,Potency,[4],inactive
same,Potency,[5],inactive
same,Potency,[6],inactive
same,Potency,[7],10.2 µM (active)
same,Potency,[8],inactive
CN(C)CCCN1c2ccccc2Sc2ccc(Cl)cc21,outcome,[1],inactive
same,max response,[2],-6.45%
same,max response,[3],-16.5% (inactive)
same,activity change % (negative = inhibition),[13],-25.6% (inactive)
same,Potency,[5],inactive
same,Potency,[8],inactive
same,Potency,[14],inactive
same,outcome,[9],inactive
same,outcome,[10],inactive
same,outcome,[11],inactive
[Cl][In]([Cl])[Cl],outcome,[1],inactive
same,max response,[2],-2.25%
same,max response,[3],17.5% (inactive)
same,activity change % (negative = inhibition),[13],2% (inactive)
same,Potency,[4],inactive
same,Potency,[7],inactive
same,Potency,[8],inactive
CC1=C(/C=C/C(C)=C/C=C/C(C)=C/C(=O)O)C(C)(C)CCC1,activity change % (negative = inhibition),[13],3.37% (inactive)
same,Potency,[5],32.2 µM (active)
same,Potency,[6],inactive
same,Potency,[7],inactive
same,outcome,[9],inactive
same,outcome,[10],inactive
same,outcome,[11],inactive
same,outcome,[12],inactive
O=S(=O)(O)NC1CCCCC1,max response,[2],-8.27%
same,max response,[3],5.18% (inactive)
same,activity change % (negative = inhibition),[13],6.74% (inactive)
same,Potency,[4],inactive
same,Potency,[5],inactive
same,Potency,[7],inactive
C[C@H]1O[C@H](O[C@H]2[C@H](O)[C@@H](O)[C@@H](O[C@H]3[C@H](O)[C@@H](O)[C@H](O)O[C@@H]3CO)O[C@@H]2CO)[C@H](O)[C@@H](O)[C@@H]1N[C@H]1C=C(CO)[C@@H](O)[C@H](O)[C@H]1O,Potency,[4],inactive
CC1(C)Oc2ccc(C#N)cc2[C@@H](N2CCCC2=O)[C@@H]1O,Potency,[4],inactive
O=C(Oc1ccccc1C(=O)O)c1ccccc1O,Potency,[4],inactive
same,Potency,[5],inactive
C/C(=C(\CCOP(=O)(O)O)SC(=O)c1ccccc1)N(C=O)Cc1cnc(C)nc1N,Potency,[4],inactive
N[C@H]1C(O)O[C@H](CO)[C@@H](O)[C@@H]1O (some centres not stated),Potency,[4],inactive
COC(=O)[C@H]1[C@H]2C[C@@H]3c4[nH]c5cc(OC)ccc5c4CCN3C[C@H]2C[C@@H](OC(=O)COc2ccc(OC)cc2)[C@@H]1OC,Potency,[4],0.141 µM (active)
C[C@@H](O)[C@H](N)C(=O)O,Potency,[4],inactive
CN(N=O)C(=O)N[C@@H]1[C@@H](O)[C@H](O)[C@@H](CO)O[C@@H]1O,Potency,[4],inactive
CCOC(=O)[C@H](CCc1ccccc1)N[C@@H](C)C(=O)N1C(=O)N(C)C[C@H]1C(=O)O,Potency,[4],inactive
same,Potency,[5],inactive
same,Potency,[6],inactive
same,Potency,[7],inactive
O=Cc1ccccc1C=O,Potency,[4],inactive
same,Potency,[5],inactive
CN1CCCCC1CCN1c2ccccc2Sc2ccc(S(C)=O)cc21 (configuration not stated),Potency,[4],inactive
same,Potency,[5],inactive
COc1ccc2cc1Oc1ccc(cc1)C[C@H]1c3c(cc4c(c3Oc3cc5c(cc3OC)CCN(C)[C@@H]5C2)OCO4)CCN1C,Potency,[4],14.1 µM (active)
OC[C@H]1O[C@@H](O[C@@H]2[C@@H](CO)O[C@](O)(CO)[C@H]2O)[C@H](O)[C@@H](O)[C@H]1O,Potency,[4],inactive
CC1CC(OC(=O)C(O)c2ccccc2)CC(C)(C)N1C (configuration not stated),Potency,[4],inactive
CCOC(CN1CCN(CC(C)C(=O)c2ccccc2)CC1)c1ccccc1 (configuration not stated),Potency,[4],12.6 µM (active)
same,Potency,[5],inactive
CN(C)CCCO[C@@H]1[C@H]2OC(C)(C)O[C@H]2O[C@@H]1C(O)CO (some centres not stated),Potency,[4],inactive
O=C(O)COc1nn(Cc2ccccc2)c2ccccc12,Potency,[4],inactive
same,Potency,[5],inactive
same,Potency,[6],inactive
same,Potency,[7],inactive
O=c1[nH]cnc2c1ncn2[C@@H]1O[C@H](CO)[C@@H](O)[C@H]1O,Potency,[4],inactive
CCC(=O)c1ccc(O)cc1,Potency,[4],inactive
same,Potency,[5],inactive
same,Potency,[6],inactive
Cc1cc(O)cc2c1O[C@](C)(CCC[C@H](C)CCC[C@H](C)CCCC(C)C)CC2,Potency,[4],inactive
same,Potency,[5],inactive
same,Potency,[6],inactive
